The results in this text go back to publication PMC9911399, “Two distinct binding modes provide the RNA-binding protein RbFox with extraordinary sequence specificity”.

Where a chain is given by its changes, count along the chain named. Over roughly 16,000 sequences, “ka relative to ugcaugu” has its median near 0.0091; the highest 2% begin near 0.032. Many of the other results were omitted from the sample, so the highest values are more common in it than they were.

T1: RBFOX1 RRM (Homo sapiens, UniProt Q9NWB1 109-208)
T1 sequence: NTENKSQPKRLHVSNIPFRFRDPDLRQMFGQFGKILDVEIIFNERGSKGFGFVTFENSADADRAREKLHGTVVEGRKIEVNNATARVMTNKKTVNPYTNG

B1: UAUUACU (DNA:RNA)
RNA: GGGAGACCGGAAUUCAGAUUGUCCUAUUACUUUAAAUCCCGUCGUAGCCACCA
DNA 1: CAATCTGAATTCCGGTCTCCC
DNA 2: TGGTGGCTACGACGGGATT
B2: AUAAGGU (DNA:RNA)
RNA: B1 RNA with U25A, A26U, U27A, U28A, A29G, C30G
DNA 1: CAATCTGAATTCCGGTCTCCC
DNA 2: TGGTGGCTACGACGGGATT
B3: CCGAAGU (DNA:RNA)
RNA: B1 RNA with U25C, A26C, U27G, U28A, C30G
DNA 1: CAATCTGAATTCCGGTCTCCC
DNA 2: TGGTGGCTACGACGGGATT
B4: AGGUAUU (DNA:RNA)
RNA: B1 RNA with U25A, A26G, U27G, C30U
DNA 1: CAATCTGAATTCCGGTCTCCC
DNA 2: TGGTGGCTACGACGGGATT
B5: UCAUCUG (DNA:RNA)
RNA: B1 RNA with A26C, U27A, A29C, C30U, U31G
DNA 1: CAATCTGAATTCCGGTCTCCC
DNA 2: TGGTGGCTACGACGGGATT
B6: GAGUUUA (DNA:RNA)
RNA: B1 RNA with U25G, U27G, A29U, C30U, U31A
DNA 1: CAATCTGAATTCCGGTCTCCC
DNA 2: TGGTGGCTACGACGGGATT
B7: ACUCUUU (DNA:RNA)
RNA: B1 RNA with U25A, A26C, U28C, A29U, C30U
DNA 1: CAATCTGAATTCCGGTCTCCC
DNA 2: TGGTGGCTACGACGGGATT
B8: AGGUCUA (DNA:RNA)
RNA: B1 RNA with U25A, A26G, U27G, A29C, C30U, U31A
DNA 1: CAATCTGAATTCCGGTCTCCC
DNA 2: TGGTGGCTACGACGGGATT
B9: CCGAGUC (DNA:RNA)
RNA: GGGAGACCGGAAUUCAGAUUGUCCCCGAGUCUUAAAUCCCGUCGUAGCCACCA
DNA 1: CAATCTGAATTCCGGTCTCCC
DNA 2: TGGTGGCTACGACGGGATT
B10: GAGAGUC (DNA:RNA)
RNA: B9 RNA with C25G, C26A
DNA 1: CAATCTGAATTCCGGTCTCCC
DNA 2: TGGTGGCTACGACGGGATT
B11: CGGGAUC (DNA:RNA)
RNA: B9 RNA with C26G, A28G, G29A
DNA 1: CAATCTGAATTCCGGTCTCCC
DNA 2: TGGTGGCTACGACGGGATT
B12: CGGAAUC (DNA:RNA)
RNA: B9 RNA with C26G, G29A
DNA 1: CAATCTGAATTCCGGTCTCCC
DNA 2: TGGTGGCTACGACGGGATT
B13: GAGUCUC (DNA:RNA)
RNA: B9 RNA with C25G, C26A, A28U, G29C
DNA 1: CAATCTGAATTCCGGTCTCCC
DNA 2: TGGTGGCTACGACGGGATT
B14: CCGGAUC (DNA:RNA)
RNA: B9 RNA with A28G, G29A
DNA 1: CAATCTGAATTCCGGTCTCCC
DNA 2: TGGTGGCTACGACGGGATT
B15: CAUGGAC (DNA:RNA)
RNA: B9 RNA with C26A, G27U, A28G, U30A
DNA 1: CAATCTGAATTCCGGTCTCCC
DNA 2: TGGTGGCTACGACGGGATT
B16: CUAAAAA (DNA:RNA)
RNA: B9 RNA with C26U, G27A, G29A, U30A, C31A
DNA 1: CAATCTGAATTCCGGTCTCCC
DNA 2: TGGTGGCTACGACGGGATT
B17: GGAGUAG (DNA:RNA)
RNA: GGGAGACCGGAAUUCAGAUUGUCCGGAGUAGUUAAAUCCCGUCGUAGCCACCA
DNA 1: CAATCTGAATTCCGGTCTCCC
DNA 2: TGGTGGCTACGACGGGATT
B18: GUCCUCG (DNA:RNA)
RNA: B17 RNA with G26U, A27C, G28C, A30C
DNA 1: CAATCTGAATTCCGGTCTCCC
DNA 2: TGGTGGCTACGACGGGATT
B19: UCGCUUG (DNA:RNA)
RNA: B9 RNA with C25U, A28C, G29U, C31G
DNA 1: CAATCTGAATTCCGGTCTCCC
DNA 2: TGGTGGCTACGACGGGATT
B20: UCGUCGC (DNA:RNA)
RNA: B9 RNA with C25U, A28U, G29C, U30G
DNA 1: CAATCTGAATTCCGGTCTCCC
DNA 2: TGGTGGCTACGACGGGATT
B21: UCGCUCG (DNA:RNA)
RNA: B9 RNA with C25U, A28C, G29U, U30C, C31G
DNA 1: CAATCTGAATTCCGGTCTCCC
DNA 2: TGGTGGCTACGACGGGATT
B22: UCGCUCC (DNA:RNA)
RNA: B9 RNA with C25U, A28C, G29U, U30C
DNA 1: CAATCTGAATTCCGGTCTCCC
DNA 2: TGGTGGCTACGACGGGATT
B23: UCCUCGC (DNA:RNA)
RNA: B9 RNA with C25U, G27C, A28U, G29C, U30G
DNA 1: CAATCTGAATTCCGGTCTCCC
DNA 2: TGGTGGCTACGACGGGATT

This assay concerns the target T1, RBFOX1 RRM. In words: EMSA; HiTS-Eq, 1 nM pool, 10 min; buffer printed only for the single-RNA assays: 10 mM Tris pH 7.5, 150 mM NaCl, 3.4 mM EDTA, 0.001% NP-40, 30 C. Conditions: tags: His6 N-terminal (pET28a); label: 5' 32P. In short, it runs like this:
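Relative association constants, normalised to the cognate motif, were derived by comparing read counts of each RNA species with those of the control reaction. The RNA sequenced was the free fraction, separated by 8% native PAGE after a 10 min equilibration in 50 µL of 1 nM 5′-radiolabelled RNA (7 randomized nucleotides) with increasing concentrations of purified wild-type or mutant RbFox RRM.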
For orientation: In EMSA bound probe runs differently from free probe, usually more slowly.
For B1, the binding signal was 0.00399 KA relative to UGCAUGU. As for B2, the figure is 0.00979 KA relative to UGCAUGU; as for B3, 0.00878 KA relative to UGCAUGU. As for B4, the figure is 0.0064 KA relative to UGCAUGU. Consider B5, for which the binding signal was 0.00773 KA relative to UGCAUGU.

Turning to B6, the binding signal is 0.00687 KA relative to UGCAUGU. Regarding B7, the binding signal is 0.00357 KA relative to UGCAUGU. As for B8, the figure is 0.00527 KA relative to UGCAUGU; as for B9, 0.0112 KA relative to UGCAUGU; as for B10, 0.0183 KA relative to UGCAUGU. As for B11, the figure is 0.0318 KA relative to UGCAUGU; as for B12, 0.0233 KA relative to UGCAUGU; as for B13, 0.032 KA relative to UGCAUGU. As for B14, the figure is 0.0104 KA relative to UGCAUGU; as for B15, 0.00577 KA relative to UGCAUGU. Consider B16, for which the binding signal is 0.000629 KA relative to UGCAUGU. As for B17, the figure is 0.0152 KA relative to UGCAUGU. As for B18, the figure is 0.0155 KA relative to UGCAUGU; as for B19, 0.0368 KA relative to UGCAUGU. As for B20, the figure is 0.0113 KA relative to UGCAUGU; as for B21, 0.0321 KA relative to UGCAUGU; as for B22, 0.0108 KA relative to UGCAUGU. As for B23, the binding signal was 0.00514 KA relative to UGCAUGU.
